For 40 compounds, Inhibition results are on record in ChEMBL document CHEMBL1157539, “Thousands of chemical starting points for antimalarial lead identification” (Nature, 2010).

For the assay, the system named is Plasmodium falciparum. Briefly: GSK_TCMDC: Inhibition of Plasmodium falciparum Dd2 in whole red blood cells, using parasite LDH activity as an index of growth. Test compounds present at 2uM. The class given is functional.
Broadly, the Inhibition is the relative decrease from the control value, in per cent. `CC(=O)Nc1csc(-c2cnc(/C=C(\C)C[C@@H]3OC[C@H](C[C@@H]4O[C@H]4[C@@H](C)[C@H](C)O)[C@@H](O)[C@H]3O)o2)c1` displayed an Inhibition of 8%.

In the case of `O=C(O)C(F)(F)F.O=c1cc(N2CCNCC2)c(Cl)nn1Cc1ccc(NS(=O)(=O)c2ccc(Oc3ccccc3)cc2)cc1`, the Inhibition turned out to be 0%.

`O=C(/C=C/c1ccc(Cl)c(Cl)c1)NCCCCCN1CCCC(C(=O)Nc2ccc(Cl)c(Cl)c2)C1` (stereo not given) showed an Inhibition of 11%.

In the case of `COc1ccc2nccc([C@@H](O)CN3CCC(NC(=O)/C=C/c4ccnc5ccccc45)CC3)c2c1`, the Inhibition came out at 12%.

In turn, `CCC(C)NS(=O)(=O)c1ccc2nc(Nc3ccc(C)cc3)n(C3CCCCC3C)c2c1` (stereo not given) registered an Inhibition of 99%.

`O=C(CCc1c[nH]cn1)Nc1cccc(-c2ccc(-c3nc4ccccc4[nH]3)cc2)c1` gave an Inhibition of 60%.

Consider `CCC(C)(C)c1ccc(Oc2ccc(NC(=O)Nc3ccc(Cl)c(Cl)c3)cc2)cc1`, for which the Inhibition is on record as 97%.

`c1ccc(-c2cccc(-c3ccccn3)n2)nc1` [TERPYRIDINE] yielded an Inhibition of 99%.

In turn, `CSc1ccc(CN2CCC(NC(=O)c3ccc(-c4cccc(C(F)(F)F)c4)s3)CC2)cc1.O=C(O)C(F)(F)F` returned an Inhibition of 9%.

`COc1ccc(-c2cncc(-c3ccc(OC)c(OC)c3)n2)cc1OC.Cl` showed an Inhibition of 90%.

For `CC(NCCC1CCC(NC(=O)N[C@H](C)C(O)(c2ccccc2)c2ccccc2)CC1)c1cccc2ccccc12` (stereo not given in full), the Inhibition was found to be 58%.

In the case of `COc1ccc2nc(-c3ccccc3)cc(NCCN(C)C)c2c1`, the Inhibition is 23%.

`Cc1cccc2nc(-c3ccc(-c4ccc(NC(=O)Nc5cccc(C#N)c5)cc4)cc3)[nH]c12` displayed an Inhibition of 100%.

In the case of `Cc1cccc2nc(-c3cccc(-c4cccc(CNCc5cccc(N)c5)c4)c3)[nH]c12.O=C(O)C(F)(F)F`, the Inhibition is on record as 73%.

The compound `COc1cccc(NC(=O)c2nc(N3CCN(c4ccncc4)CC3)ccc2Cl)c1.O=C(O)C(F)(F)F` yielded an Inhibition of 65%.

For `CCC/C=C/c1c(CNCCCNc2cc(=O)c3ccccc3[nH]2)sc(CC)c1Br.Cl`, the Inhibition amounted to 71%.

The compound `Cc1ccc(C)c(NC(=O)NC2CCN(c3ccnc(Nc4ccc(F)cc4)n3)C2)c1` (stereo not given) gave an Inhibition of 74%.

For `Cc1nc2ccc(-c3ccc(OC(F)(F)F)cc3)cc2c(O)c1C#N`, the Inhibition is given as 97%.

As to `O=C(/C=C/c1ccc(Cl)c(Cl)c1)NCCCCCN1CCC(CCNC(=O)/C=C/c2cc(C(F)(F)F)ccc2F)CC1`, the Inhibition is 46%.

Take `COc1ccc(-c2ccc(CN(C)C3CCC(NC(=O)c4cc5ccccc5[nH]4)CC3)cc2)cn1` (stereo not given): the Inhibition was 2%.

In turn, `Cc1ccc(NC(=O)c2ccc3ncccc3c2)cc1OC1CCN(Cc2ccc(F)cc2)CC1.O=C(O)C(F)(F)F` had an Inhibition of 22%.

As for `COc1ccc(CNCCCCCNCc2ccc(Cl)c(Cl)c2)cc1Cl`, the Inhibition stood at 43%.

Compound `O=C(/C=C/c1ccc(Cl)c(Cl)c1)NC1CCC(CN2CCC(c3nc4ccccc4n3CCCO)CC2)CC1` (stereo not given) came in with an Inhibition of 28%.

Turning to `Cc1ccc(NC(=O)c2cccc(C#N)c2)cc1-c1ccc(C(=O)Nc2ccncc2)cc1`, the Inhibition is reported as 64%.

With `Nc1nc(N)c2cc(S(=O)(=O)c3ccc4ccccc4c3)ccc2n1`, the Inhibition is given as 51%.

In the case of `Cl.Nc1nc(N)c2c(ccc3c2cnn3S(=O)(=O)N2CCCC2)n1`, the Inhibition worked out at 3%.

Take `Cc1cnc(C(=O)Nc2cccc(-c3cccc(-c4nc5cc(F)ccc5[nH]4)c3)c2)cn1`: the Inhibition is recorded as 24%.

In turn, `CN(CCN)Cc1cccc(-c2ccc(-c3nc4cc(C(F)(F)F)ccc4[nH]3)s2)c1.O=C(O)C(F)(F)F` gave an Inhibition of 92%.

As for `CCn1c(-c2nonc2N)nc2c(-c3cccc(NC(=O)Nc4ccc(Cl)cc4)c3)ncc(OCCCN)c21.O=C(O)C(F)(F)F`, the Inhibition turned out to be 72%.

For `CCNc1cc(C)nc(Nc2ccc(F)cc2)n1`, the Inhibition amounted to 57%.

`COc1ccc(C(=O)CCC(=O)N(Cc2ccc(-c3ccc(CNCCc4ccccc4)cn3)cc2)C(C)CN(C)C)cc1F.O=C(O)C(F)(F)F` (stereo not given) came in with an Inhibition of 57%.

With `c1ccc(Oc2ccc(Nc3ccnc4cc(-c5ccc(CN6CCOCC6)o5)ccc34)cc2)nc1`, the Inhibition was 73%.

With `COc1ccc2nccc(NC(=O)CNCc3ccc(-c4ccccc4)cc3)c2c1`, the Inhibition is recorded as 35%.

For the compound `NS(=O)(=O)c1cncc(-c2ccc3nccc(-c4cn[nH]c4)c3n2)c1`, the Inhibition was determined as 100%.

`Cc1cccc2nc(-c3ccc(-c4cccc(NC(=O)C(=O)c5cccn5C)c4)cc3)[nH]c12` gave an Inhibition of 17%.

Regarding `CCNc1cc(C)nc(Nc2ccccc2)n1`, the Inhibition was determined as 8%.

Take `Cc1cccc(NC(=O)c2cnc(N3CCN(c4ccncc4)CC3)c(Cl)c2)c1.O=C(O)C(F)(F)F`: the Inhibition was 54%.

`Cc1ccc(NC(=O)N2CCC(n3c(-c4ccccc4)nc4cccnc43)CC2)cc1F` gave an Inhibition of 85%.

With `COc1cc2c(cc1S(=O)(=O)c1ccc(NC(=O)c3cccc(C(F)(F)F)c3)cc1)CCN(C)CC2`, the Inhibition came to 25%.

In turn, `O=C(NC1CCC(N2CCC(O)(c3ccc(F)cc3)CC2)CC1)c1cc2ccccc2[nH]1` (stereo not given) gave an Inhibition of 8%.
